Data as given in PubChem BioAssay AID485284 (NMMLSC, 2010).
Potency and affinity values are given separately.

assay: loss of vesicle association with mouse CD8+ T cells – mouse 2C CD8+ T cells, flow cytometry, dose response (AID 485284); details: 2C mouse CD8+ T cell-exosome binding; at 45 µM (top of the series);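 note: drosophila derived vesicles carrying Ld MHC with QL9 peptide plus B7-1 and ICAM-1; vesicle binding seen as anti-B7-1 PE fluorescence on CD8 gated cells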

**Q.** For `COc1ccc(S(=O)(=O)N2CCCC2C(=O)Nc2ccc(C(C)=O)cc2)cc1` (centres undefined), which binding remaining, % of control is on record?
**A.** The binding remaining, % of control was 91.8%.

**Q.** With `COc1ccc([C@H]2CC(=O)C=C(c3c(C)cc(C)cc3C)C2)cc1` as the compound, how does the binding remaining, % of control read?
**A.** Its binding remaining, % of control is 56.3%.

**Q.** With `O=C(NCc1cccnc1)C(=O)NCC(c1ccco1)N1CCN(c2ccccc2)CC1` (centres undefined) as the compound, how does the binding remaining, % of control read?
**A.** Its binding remaining, % of control is 110%.

**Q.** For `O=C1CCCc2sccc2N1`, which binding remaining, % of control is on record?
**A.** Its binding remaining, % of control is 106%.

**Q.** Which binding remaining, % of control does the source give for `Cc1cc(N2CCN(C)CC2)nc2ccc(NC(=S)N3CCC4(CC3)OCCO4)cc12` here?
**A.** Its binding remaining, % of control is 147%.

**Q.** For `Cc1cccc(NC(=O)CN2C(=O)N/C(=C\c3ccc(N4CCOCC4)cc3)C2=O)c1`, which binding remaining, % of control is on record?
**A.** Its binding remaining, % of control is 142%.

**Q.** Which binding remaining, % of control does the source give for `CCOC(=O)CSc1nc(COc2ccccc2)nc2ccccc12` here?
**A.** Its binding remaining, % of control is 99.6%.

**Q.** With `O=C(c1ccc(N2C(=O)C3CC=C(Cl)CC3C2=O)cc1)N1CCCCC1` (centres undefined) as the compound, how does the binding remaining, % of control read?
**A.** The binding remaining, % of control was 18.5%.

**Q.** With `CCOC(=O)C1CCN(C(=O)c2ccc(NC(=O)C3CCCO3)cc2)CC1` (centres undefined) as the compound, how does the binding remaining, % of control read?
**A.** Its binding remaining, % of control is 218%.

**Q.** Which binding remaining, % of control does the source give for `CCN1CCN(c2ccc(NC(=O)c3cc4ccccc4cc3OC)cc2C)CC1` here?
**A.** The binding remaining, % of control was 128%.

**Q.** With `NC(=O)NC(=O)COC(=O)CN1C(=O)C2CCCCC2C1=O` (centres undefined) as the compound, how does the binding remaining, % of control read?
**A.** The binding remaining, % of control was 164%.

**Q.** With `COc1ccc(NC(=O)Nc2c(O)ccc3ccccc23)cc1` as the compound, how does the binding remaining, % of control read?
**A.** Its binding remaining, % of control is 76.2%.

**Q.** Which binding remaining, % of control does the source give for `COc1ccc(N2CC(C(=O)N[C@@H](C)C(=O)NCc3ccccc3OC)CC2=O)cc1` (some centres undefined) here?
**A.** Its binding remaining, % of control is 24.3%.

**Q.** Which binding remaining, % of control does the source give for `COc1ccc(-c2cc(=O)c3cc(O)ccc3o2)cc1` here?
**A.** Its binding remaining, % of control is 110%.

**Q.** Which binding remaining, % of control does the source give for `COc1ccc(/C=C2\SC(N3CCc4ccccc4C3)=NC2=O)cc1OC` here?
**A.** The binding remaining, % of control was 18.6%.

**Q.** Which binding remaining, % of control does the source give for `CCOc1ccc(NC(=O)CN(C)C(=O)c2ccc(N3CCOCC3)c([N+](=O)[O-])c2)cc1OCC` here?
**A.** Its binding remaining, % of control is 134%.

**Q.** Which binding remaining, % of control does the source give for `CCN(CC)S(=O)(=O)c1ccc2c3c(cccc13)C(=O)N2` here?
**A.** The binding remaining, % of control was 56.2%.

**Q.** With `COc1ccccc1NS(=O)(=O)c1cc(NC(=O)CNC(=O)c2cc(C)cc(C)c2)ccc1C` as the compound, how does the binding remaining, % of control read?
**A.** The binding remaining, % of control was 40.9%.

**Q.** For `CCCCN(C(=O)C1CCC1)c1c(N)n(CC(C)C)c(=O)[nH]c1=O`, which binding remaining, % of control is on record?
**A.** The binding remaining, % of control was 53.6%.

**Q.** For `COc1ccc(NC(=O)C2CCC(C(C)(C)C)CC2)cc1S(=O)(=O)N1CCCCC1` (centres undefined), which binding remaining, % of control is on record?
**A.** The binding remaining, % of control was 97.1%.

**Q.** With `CCOC(=O)N1CCN(Cc2nc(-c3ccc(C)cc3)no2)CC1` as the compound, how does the binding remaining, % of control read?
**A.** The binding remaining, % of control was 78.4%.

**Q.** For `CC(=O)c1cccc(NC(=O)c2ccncc2)c1`, which binding remaining, % of control is on record?
**A.** Its binding remaining, % of control is 35.3%.

**Q.** For `O=C(COC(=O)C1(c2cccc(F)c2)CCCC1)NCc1ccc2c(c1)OCO2`, which binding remaining, % of control is on record?
**A.** Its binding remaining, % of control is 72.1%.

**Q.** With `CCOC(=O)c1ccc(NC(=O)CN2C(=O)NC3(CCCCCCC3)C2=O)cc1` as the compound, how does the binding remaining, % of control read?
**A.** The binding remaining, % of control was 44.2%.

**Q.** Which binding remaining, % of control does the source give for `CCC1(c2ccccc2)NC(=O)N(CC(=O)Nc2cc(Cl)ccc2N2CCN(C)CC2)C1=O` (centres undefined) here?
**A.** The binding remaining, % of control was 124%.

**Q.** With `COc1ccccc1CNC(=O)c1ccc(N(C)S(=O)(=O)c2ccc(C)cc2)cc1` as the compound, how does the binding remaining, % of control read?
**A.** The binding remaining, % of control was 156%.

**Q.** Which binding remaining, % of control does the source give for `COc1ccc([C@H]2CC(=O)C=C(c3cccc(Cl)c3)C2)cc1` here?
**A.** Its binding remaining, % of control is 141%.

**Q.** For `COc1ccc(C(=O)NNC(=O)CSc2nnnn2C)cc1`, which binding remaining, % of control is on record?
**A.** The binding remaining, % of control was 181%.

**Q.** With `CCN1CCN(c2ccc(S(=O)(=O)N3CCOCC3)cc2NC(=O)/C=C/c2ccc(C)cc2)CC1` as the compound, how does the binding remaining, % of control read?
**A.** Its binding remaining, % of control is 98.1%.

**Q.** For `O=C(Cc1cccc(NC(=O)C2CCCN(C(=O)C3CC3)C2)c1)Nc1cccc(C(=O)N2CCCC2)c1` (centres undefined), which binding remaining, % of control is on record?
**A.** The binding remaining, % of control was 47.2%.

**Q.** Which binding remaining, % of control does the source give for `O=C(Oc1ccc(C(=S)N2CCOCC2)cc1)c1ccc(F)cc1` here?
**A.** The binding remaining, % of control was 63.3%.

**Q.** With `CC(C)[C@H]1C(=O)Nc2ccccc2N1C(=O)N[C@@H](Cc1ccccc1)C(=O)N[C@@H](Cc1ccccc1)C(=O)O` as the compound, how does the binding remaining, % of control read?
**A.** The binding remaining, % of control was 168%.

**Q.** Which binding remaining, % of control does the source give for `Cc1nc2sc(C(c3ccccc3)N3CCN(c4ccccc4F)CC3)c(O)n2n1` (centres undefined) here?
**A.** Its binding remaining, % of control is 163%.

**Q.** Which binding remaining, % of control does the source give for `O=C(Nc1ncc([N+](=O)[O-])s1)c1cccs1` here?
**A.** Its binding remaining, % of control is 56.8%.
